# High-throughput results from PubChem.
# Shown are actives, neighbours in structure and some others; about 17% of the full set was active somewhere.
# DT40 TDP1 CPT = DT40-hTDP1 cell growth loss with CPT; chicken DT40 Tdp1-/-;hTDP1 cells + 20 nM CPT, ATP luminescence, 48 h; 420,000 compounds, 12% hits; AID 686979; Potency, µM (series often up to 46.2 µM), without a hit: at the top dose activity change, negative = growth inhibition, actives largely listed as inhibitors; note: % is set by controls: 0 for no effect and ±100 for the full control effect; nearly all actives have a fitted effect of over 55% in size
#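 Chicken DT40 Tdp1-/- cells complemented with human TDP1, 400 cells/well, exposed to compounds plus 20 nM camptothecin for at least 48 h at 37 C; viability read as ATP content by CellTiter-Glo luminescence.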
# TGFb inhibitor = inhibitors of TGF-b signaling; HepG2 CAGA-GFP TGF-b/SMAD3 reporter, GFP fluorescence, 18 h; TGF-beta stimulated, 500 pg/mL final; Potency, µM (top dose mostly 46.1 µM), inactives show top-dose activity, negative = inhibition, actives largely listed as inhibitors; 410,000 compounds, 1.2% hits; note: % is set by controls: 0 for no effect and ±100 for the full control effect; nearly all actives have a fitted effect of over 65% in size
#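 HEPG2 CAGA-GFP cells (1000/well, DMEM with 1% FBS) were pre-incubated 2 h at 37 degrees C, given compound by pin tool, then stimulated with TGF-beta at 500 pg/mL final for 18 h before per-cell GFP fluorescence imaging.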
# HepG2 viability = counter-screen for TGF-b inhibitors: cytotoxicity in HepG2 cells. HepG2 CAGA-GFP viability, ATP luminescence, 18 h. Potency, µM (series often up to 46.1 µM), inactives show at the highest dose activity change, negative = cytotoxicity, most hits filed as cytotoxic. 410,000 compounds, 0.76% hits. AID 588856
#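 HepG2 CAGA-GFP cells (1000/well, DMEM with 1% FBS) received compound, then TGF-beta at 500 pg/mL final, and were incubated 18 hours at 37 degrees C. Viability was read by CellTiter-Glo luminescence. Media-only wells were set as complete cell-killing and DMSO as no toxicity.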
# DT40 TDP1 no CPT = qHTS for Inhibitors of human tyrosyl-DNA phosphodiesterase 1 (TDP1): qHTS in cells in absence of CPT | DT40 Tdp1-/- hTDP1 cells, no CPT, ATP luminescence, 48 h | Potency, µM (top dose mostly 46.2 µM), for the others: top-dose activity change, negative = growth inhibition, usual class: inhibitors | 420,000 compounds, 15% hits | AID 686978, 2013; note: % is set by controls: 0 for no effect and ±100 for the full control effect; nearly all actives have a fitted effect of over 55% in size
#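 No-CPT arm: Tdp1-/-;hTDP1 DT40 cells (400/well) plus compounds, incubated ≥48 hr at 37 °C. Readout CellTiter-Glo luminescence.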
# HT1080 IDH1KD tx = kills HT-1080 cells with IDH1 knockdown; HT-1080 IDH1 knockdown viability, ATP luminescence, 48 h; Potency, µM (top dose mostly 46.1 µM), for inactives: at the highest dose activity, negative = toxicity, most hits filed as cytotoxic; 360,000 compounds, 2% hits; AID 686971;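 note: 0% = DMSO wells and -100% = cell-free medium wells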
#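 Luminescent ATP read-out (CellTiter-Glo, 10 min at room temperature) after 48 h compound exposure at 37 °C gave viability of IDH1-knockdown HT-1080 cells. Activity was normalised to DMSO and cell-free wells, then fitted as concentration-response curves.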
# HT1080-NT tox = kills 2HG-producing HT-1080-NT fibrosarcoma cells. HT-1080-NT fibrosarcoma viability, CellTiter-Glo ATP luminescence, 48 h. Potency, µM (highest dose often 46.1 µM), for the others: at the highest dose activity, negative = less viability, most hits filed as cytotoxic. 360,000 compounds, 1.6% hits. AID 686970;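 note: NT is the 2HG producing partner of a matched IDH1 knockdown line; 0% = DMSO-treated cells and -100% = media-only wells without cells; nearly all actives have a fitted effect of over 55% in size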
#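 Viability by CellTiter-Glo luminescence after 48 h compound exposure at 37C of HT-1080-NT cells (750/well, RPMI, 5% FBS). % activity scaled between DMSO wells and medium-only wells, then curve-fitted and categorized by curve class.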
# Active calls of the source: *; ? = inconclusive; · = no result shown; ! = not confirmed by another sample. Calls come from the whole dose curve; as a rule, active = well fitted curve in the direction sought with a large enough effect; inconclusive = small, poorly fitted or top-dose-only effect, or another doubt; inactive = no such curve, though single readings can be large; an effect the other way counts as inactive or inconclusive. Potency is the fitted concentration of half-maximal effect.
SMILES,DT40 TDP1 CPT,TGFb inhibitor,HepG2 viability,DT40 TDP1 no CPT,HT1080 IDH1KD tx,HT1080-NT tox
Cc1cc(C)cc(NC(=O)C2CCN(S(=O)(=O)c3ccc4c(c3)NC(=O)C(C)S4)CC2)c1 (stereo not drawn),?,?,-19%,-24%,-20%,0%
Cc1c(C(=O)N2CCN(c3cccc(Cl)c3)CC2)cccc1[N+](=O)[O-],16µM*,-16%,-16%,16µM*,-14%,-10%
O=C(Nc1nnc(COc2ccc(Cl)cc2)s1)c1ccc([N+](=O)[O-])cc1,-3%,2%,8%,-4%,21%,16%
O=C(NCCc1ccccn1)c1c(-c2ccccc2)sc2ccccc12,?,?,-20%,16µM*,-1%,-4%
Cc1ccc2nc(NC(=O)CSc3nc4c(c(=O)n3C)SC(C)C4)sc2c1 (stereo not drawn),21µM*,9%,-14%,21µM*,-26%,-23%
CC(Sc1nnc(Cn2c(=O)sc3ccccc32)n1C)c1ccccc1 (stereo not drawn),?,-2%,-79%,-24%,0%,-7%
Cc1ccc(NC(=O)C2CCCN2S(=O)(=O)c2cccc3cccnc23)cc1C (stereo not drawn),?,?,-18%,21µM*,·,·
Cc1nc(Nc2cnc(/C=C/c3cc(C(=O)Nc4cccc(C(F)(F)F)c4)ccc3C)cn2)cc(N2CCNCC2)n1,18µM*,?,-106%,21µM*,?,?
COc1ccccc1CNC(=O)Cc1ccccc1,-14%,-11%,5%,-25%,8%,16%
CCC(=O)N1c2ccc(S(=O)(=O)NCCc3ccc(C)cc3)cc2CC1C (stereo not drawn),-27%,-23%,-18%,-9%,0%,2%
COc1ccc(C)cc1NC(=O)COCc1cc(-c2ccc(F)cc2)on1,?,37%,-1%,?,·,·
O=C(OCC(=O)N(CCc1ccccc1)Cc1ccccc1)c1ccc(F)c(S(=O)(=O)N2CCOCC2)c1,?,-7%,-29%,2.9µM*,-11%,-7%
Cc1ccc2cc(CN(CCN(C)C)C(=S)Nc3ccccc3)c(=O)[nH]c2c1C,?,-8%,-13%,21µM*,-9%,-16%
O=C(N=Nc1c(O)n(Cc2ccccc2)c2ccccc12)c1ccc(O)cc1,?,?,-5%,23µM*,21%,4%
O=Cc1cccc(Oc2ccc([N+](=O)[O-])cc2[N+](=O)[O-])c1,?,-15%,-24%,7.3µM*,?,?
COc1ccc(S(N)(=O)=O)cc1C(=O)NCC(C)(C)N1CCOCC1,19%,12%,-40%,-4%,18%,22%
Nc1ccc(Nc2nc(-c3cc4ccccc4oc3=O)cs2)cc1,18µM*,?,-11%,8.2µM*,-1%,-8%
COc1ccccc1NC(=O)Cc1csc(NC(=S)Nc2ccccc2)n1,4.6µM*,14µM*,-37%,6.5µM*,3.2µM*,3.5µM*
CCn1c(=O)c(C(=O)CN2CCCc3ccccc32)c(N)n(Cc2ccccc2)c1=O,?,11µM*!,-18%,?,-21%,-13%
COc1ccc(NC(=O)C2(C)CCN2Cc2ccccc2OC(F)F)cc1OC (stereo not drawn),?,-21%,-17%,12µM*,-19%,-8%
CC(C)c1ccc(NC(=O)C2CCCN(S(=O)(=O)c3ccc(Br)s3)C2)cc1 (stereo not drawn),?,-9%,-9%,?,·,·
CCOC(=O)c1ccc(NC(=S)Nc2ccc(C)cc2)cc1,1%,-19%,-1%,?,?,-18%
C[C@@H]1CCCCO[C@H](CN(C)Cc2ccc(C(=O)O)cc2)[C@@H](C)CN([C@H](C)CO)C(=O)c2cc(N(C)C)ccc2O1,-17%,-4%,-26%,-8%,0%,1%
Cc1ccc(NC(=O)NCCOCCn2c(=O)oc3ccccc32)cc1F,5.8µM*,?,-20%,5.8µM*,·,·
CCN(CC)c1cc2c(cc1F)c(=O)c(S(=O)(=O)c1ccc(OC)cc1)cn2Cc1ccccc1,?,?,-25%,23µM*,·,·
SMILES,DT40 TDP1 CPT,TGFb inhibitor,HepG2 viability,DT40 TDP1 no CPT,HT1080 IDH1KD tx,HT1080-NT tox
Cc1ccc(C)c(NC(=S)NNc2ccc(F)cc2F)c1,?,-1%,10%,?,26µM*,26µM*
O=C(c1ccco1)N1N=C(c2cccs2)CC1c1ccco1 (stereo not drawn),1%,4%,1%,10%,23%,5%
O=C(NCC(=O)N1CC=C(c2ccccc2)CC1)c1ccc(OC(F)F)cc1,7.3µM*,-3%,-2%,7.3µM*,-16%,?
CCCn1c(N)c(C(=O)CN(C)CC(=O)Nc2c(Cl)cccc2Cl)c(=O)[nH]c1=O,16µM*,-8%,-3%,23µM*,-2%,-1%
COc1ccccc1N(CC(=O)N1CCCC1)S(=O)(=O)c1ccc(C)cc1,-2%,1%,3%,-23%,15%,3%
CC(C)n1c(SCC(=O)Nc2nc3ccccc3s2)nc2c1c(=O)n(C)c(=O)n2C,16µM*,-6%,-18%,21µM*,-12%,-3%
O=C(Nc1cccnc1)c1cc(Br)c(Br)s1,?,11%,0%,?,-6%,-10%
CCOC(=O)C1CCCN(c2ncnc3c2oc2ccccc23)C1 (stereo not drawn),?,-27%,-20%,13µM*,-11%,-14%
COCCn1c(SCC(=O)c2ccc(C)cc2C)nc2cc(C(=O)NC3CCCC3)ccc2c1=O,4%,-25%,3%,-18%,·,·
CCc1nc(Nc2ccccc2)c2oc3ccccc3c2n1,?,0%,-33%,?,1%,11%
CSc1oc(-c2ccc(F)cc2)nc1S(=O)(=O)c1ccccc1,-1%,-2%,10%,-15%,1%,1%
